Test results published in PubChem BioAssay.
Activity calls are given as the source filed them.

Tests used:
[1] = test system: Human papillomavirus type 1a protein E7 (residues 44-93); assay: small molecules binding HPV E7 44-93 – biochemical, small-molecule microarray, residues 44-93, 635 nm fluorescence, primary screen (AID 1108); details: fluorescence 635 nm, higher = more signal;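 also: E7 fragment applied at 1 µg/mL in TBST for 1 h at 4 C; score combines spot fluorescence with its signal to noise ratio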
[2] = hepatitis C replication reporter changes, two-sided – Huh7 cells, luciferase reporter, HCV replication inhibitor project, primary screen (AID 1109); details: Huh7 HCV replicon luciferase reporter, 48 h; higher = more signal;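 also: huh7 hepatoma cells harbouring a luciferase neomycin HCV replicon reporter; luciferase luminescence as measure of HCV replicon replication; test concentration not given here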
[3] = molecular target: Left-right determination factor 2 (Homo sapiens) (UniProt O00292); assay: small molecules binding LEFTY2 protein – biochemical, small-molecule microarray, 635 nm fluorescence scan, primary screen (AID 1110); details: higher = more signal
Left-right determination factor 2 (Homo sapiens), sequence (O00292 whole entry, looked up): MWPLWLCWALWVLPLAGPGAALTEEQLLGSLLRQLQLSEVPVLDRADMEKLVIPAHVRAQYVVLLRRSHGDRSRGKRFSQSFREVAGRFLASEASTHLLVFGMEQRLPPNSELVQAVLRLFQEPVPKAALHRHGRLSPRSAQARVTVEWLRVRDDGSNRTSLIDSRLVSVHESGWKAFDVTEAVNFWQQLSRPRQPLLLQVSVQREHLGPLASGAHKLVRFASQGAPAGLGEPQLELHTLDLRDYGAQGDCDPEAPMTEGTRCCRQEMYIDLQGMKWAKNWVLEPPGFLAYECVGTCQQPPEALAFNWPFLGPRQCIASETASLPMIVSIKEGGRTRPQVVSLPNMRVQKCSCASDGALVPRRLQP

[4] = molecular target: Calmodulin-1 (Homo sapiens) (UniProt P0DP23); assay: small molecules binding calmodulin-1 with EGTA – biochemical, small-molecule microarray, Cy5-labelled CALM1, profiling panel (AID 1111); details: Cy5-CALM1 binding fluorescence, higher = more signal;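 also: labelled calmodulin applied in Tris saline Tween buffer holding calcium plus EGTA and DTT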
[5] = molecular target: Calmodulin-1 (Homo sapiens) (UniProt P0DP23); assay: small molecules binding Ca-loaded calmodulin-1 – biochemical, small-molecule microarray, Cy5-labelled CALM1, plus calcium, artefact control for SMM control-protein annotation, profiling panel (AID 1112); details: Cy5-CALM1 binding fluorescence, higher = more signal;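 also: score merges spot fluorescence with signal to noise from triplicate slides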
[6] = probe aWnt5a binding to arrayed compounds – biochemical, biotinylated probe, 635/667 nm fluorescence, primary screen (AID 1113); details: small-molecule microarray, higher = more signal;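 also: score merges 667 nm fluorescence intensity with signal-to-noise per printed feature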
[7] = probe aShh binding to arrayed compounds – biochemical, biotinylated probe, 635/667 nm fluorescence, primary screen (AID 1114); details: small-molecule microarray, higher = more signal;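 also: probe is biotin-labelled aShh protein from a stem cell growth factor screen; measures binding of labelled protein to compounds printed on the slide; score merges feature fluorescence at 667 nm with signal-to-noise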
[8] = probe aNog binding to arrayed compounds – biochemical, biotinylated probe, 635/667 nm fluorescence, primary screen (AID 1115); details: small-molecule microarray, higher = more signal;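 also: probe is biotinylated aNog protein used at 0.15 µg/mL for 1 h at 4 C; z-score combines 667 nm fluorescence of each spot with its signal to noise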
[9] = molecular target: Torsin-1A-interacting protein 1 (Homo sapiens) (UniProt Q5JTV8); assay: compound microarray binding of lysate hLAP1 – cell lysate, small-molecule microarray, COS7 lysate, 635/667 nm fluorescence, primary screen (AID 1116); details: 635 nm fluorescence, higher = more signal
Torsin-1A-interacting protein 1 (Homo sapiens), sequence (Q5JTV8 whole entry, looked up): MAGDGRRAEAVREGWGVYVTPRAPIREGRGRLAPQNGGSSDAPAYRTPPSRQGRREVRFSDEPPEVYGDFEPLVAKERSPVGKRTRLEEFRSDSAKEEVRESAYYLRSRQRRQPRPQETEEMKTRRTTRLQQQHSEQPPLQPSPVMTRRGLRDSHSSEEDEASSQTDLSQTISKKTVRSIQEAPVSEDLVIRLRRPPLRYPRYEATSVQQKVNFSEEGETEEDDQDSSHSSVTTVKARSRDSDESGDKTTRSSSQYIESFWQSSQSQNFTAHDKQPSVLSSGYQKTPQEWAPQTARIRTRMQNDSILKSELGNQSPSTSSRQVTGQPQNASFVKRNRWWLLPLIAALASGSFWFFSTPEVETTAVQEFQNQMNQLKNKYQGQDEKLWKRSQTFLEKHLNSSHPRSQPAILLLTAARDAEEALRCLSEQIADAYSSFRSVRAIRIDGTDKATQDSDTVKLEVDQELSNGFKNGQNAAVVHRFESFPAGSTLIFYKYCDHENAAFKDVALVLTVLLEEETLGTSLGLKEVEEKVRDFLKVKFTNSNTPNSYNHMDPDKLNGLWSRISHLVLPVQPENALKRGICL

[10] = molecular target: Alpha-bungarotoxin (Bungarus multicinctus) (UniProt P60615); assay: compounds binding labelled alpha-BTX control protein – biochemical, small-molecule microarray, Alexa647 label, 635/667 nm fluorescence, artefact control for SMM control protein annotation, profiling panel (AID 1117); details: alpha-BTX-A647 binding fluorescence, higher = more signal
Alpha-bungarotoxin (Bungarus multicinctus), sequence (P60615 whole entry, looked up): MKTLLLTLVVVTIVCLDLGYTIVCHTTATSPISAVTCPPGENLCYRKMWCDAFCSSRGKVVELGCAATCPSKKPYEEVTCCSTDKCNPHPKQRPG

Albumin (Bos taurus) = Albumin (Bos taurus) (UniProt P02769); assay: compounds binding labelled BSA control protein – biochemical, small-molecule microarray, Alexa647 label, 635/667 nm fluorescence, artefact control for SMM control protein annotation, profiling panel (AID 1118); details: BSA-A647 binding, fluorescence 635 nm, higher = more signal;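 also: score merges 667 nm emission intensity and signal-to-noise per printed compound spot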
Albumin (Bos taurus), sequence (P02769 whole entry, looked up): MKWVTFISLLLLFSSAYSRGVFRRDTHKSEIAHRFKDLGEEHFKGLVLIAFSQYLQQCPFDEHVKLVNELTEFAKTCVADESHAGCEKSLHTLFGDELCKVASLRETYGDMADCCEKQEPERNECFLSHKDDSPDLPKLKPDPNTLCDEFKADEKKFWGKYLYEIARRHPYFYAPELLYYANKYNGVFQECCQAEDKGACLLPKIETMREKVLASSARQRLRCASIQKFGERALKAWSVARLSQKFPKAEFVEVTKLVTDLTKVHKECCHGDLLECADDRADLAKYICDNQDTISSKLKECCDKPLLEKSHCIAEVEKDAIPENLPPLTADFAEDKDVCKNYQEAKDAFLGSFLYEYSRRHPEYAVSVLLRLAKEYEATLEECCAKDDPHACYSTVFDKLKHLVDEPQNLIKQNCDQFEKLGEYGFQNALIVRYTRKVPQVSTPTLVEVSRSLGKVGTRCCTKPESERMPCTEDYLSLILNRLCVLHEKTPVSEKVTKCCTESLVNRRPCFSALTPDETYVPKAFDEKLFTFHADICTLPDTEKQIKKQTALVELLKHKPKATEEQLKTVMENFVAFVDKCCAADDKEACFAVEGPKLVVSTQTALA

[11] = probe aXIP binding to arrayed compounds – biochemical, NeuroSMM set, 635/667 nm fluorescence, primary screen (AID 1119); details: small-molecule microarray, higher = more signal, called active from +8 up or from −8 down;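 also: probe is the protein aXip251-270 applied at 1 µg/mL to compound-printed slides; binding of probe to printed compounds measured as 667 nm fluorescence plus signal to noise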
[12] = probe aNOTCH3 binding on compound microarray – biochemical, small-molecule microarray, 635/667 nm fluorescence, primary screen (AID 1120); details: higher = more signal;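 also: probe is a biotin-tagged antibody raised against NOTCH3 rather than NOTCH3 protein; score merges spot fluorescence near 667 nm with spot signal to noise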
[13] = probe aNOTCH2 binding on compound microarray – biochemical, small-molecule microarray, 635/667 nm fluorescence, primary screen (AID 1121); details: higher = more signal;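 also: score merges feature fluorescence read at 667 nm with its signal to noise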
[14] = molecular target: Carbonic anhydrase 2 (Homo sapiens) (UniProt P00918); assay: compounds binding carbonic anhydrase 2 – biochemical, small-molecule microarray, Alexa647-labelled CAII, profiling panel (AID 1122); details: CAII-A647 binding fluorescence, higher = more signal
[15] = COS7 lysate on small-molecule microarray, probe aHis, 635 nm (AID 1123); details: COS7 cell lysate, fluorescence, higher = more signal;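 also: z-score combines 667nm fluorescence intensity with signal-to-noise per printed compound spot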
[16] = probe aLAP1 signal on lysate-treated microarray – cell lysate, small-molecule microarray, COS7 lysate, primary screen (AID 1124); details: probe aLAP1, fluorescence, higher = more signal;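 also: lysate comes from COS7 cells expressing LAP1 and is applied at 0.3 µg/mL; score merges spot fluorescence near 667 nm with signal-to-noise over triplicate slides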
Sam68 (KHDRBS1) = assay: compounds binding KHDRBS1 protein – biochemical, small-molecule microarray, 635 nm fluorescence, primary screen (AID 1125); details: higher = more signal;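 also: score merges 667 nm channel intensity with signal to noise over triplicate slides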
[17] = test system: Chordin-like protein 2 (CHRDL2); assay: compounds binding chordin-like 2 – biochemical, small-molecule microarray, 635 nm fluorescence, primary screen (AID 1126); details: fluorescence 635 nm, higher = more signal;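 also: printed compound slides probed with Chrdl2 protein at 4 µg/mL for 1 h at 4 C; score merges 667 nm emission intensity with signal to noise over three replicate slides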
[18] = molecular target: Concanavalin-A (Canavalia ensiformis) (UniProt P02866); assay: compounds binding concanavalin A lectin – biochemical, small-molecule microarray, Alexa647 label, 635 nm, artefact control for SMM control protein annotation, primary screen (AID 1127); details: ConA-A647 binding fluorescence, higher = more signal;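 also: z combines 667 nm emission intensity with signal-to-noise across three replicate slides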
Concanavalin-A (Canavalia ensiformis), sequence (P02866 whole entry, looked up): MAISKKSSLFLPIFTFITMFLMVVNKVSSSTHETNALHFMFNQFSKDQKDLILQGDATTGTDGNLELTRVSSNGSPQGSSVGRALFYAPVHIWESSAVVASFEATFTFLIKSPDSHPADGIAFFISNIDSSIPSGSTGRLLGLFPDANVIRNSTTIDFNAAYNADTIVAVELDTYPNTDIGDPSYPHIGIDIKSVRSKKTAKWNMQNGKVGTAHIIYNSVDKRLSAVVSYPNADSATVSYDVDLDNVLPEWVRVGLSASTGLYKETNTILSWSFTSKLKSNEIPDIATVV

| Compound | composite z-score [1] | z-score [2] | composite z-score [3] | composite z-score [4] | composite z-score [5] | composite z-score [6] | composite z-score [7] | composite z-score [8] | composite z-score [9] | composite z-score [10] | composite z-score (Albumin (Bos taurus)) | composite Z-score [11] | composite z-score [12] | composite z-score [13] | composite z-score [14] | composite z-score [15] | composite z-score [16] | composite z-score (Sam68 (KHDRBS1)) | composite z-score [17] | composite z-score [18] |
| --- | --- | --- | --- | --- | --- | --- | --- | --- | --- | --- | --- | --- | --- | --- | --- | --- | --- | --- | --- | --- |
| O=C1CCCC=C1C(O)C1CCCCC1 (stereo not given) | -0.64 | 0.108 | -0.0231 | -0.583 | -0.389 | 0.0088 | -0.186 | -0.134 | -0.207 | -0.268 | -0.0548 | -0.0549 (inactive) | -0.0325 | -0.0818 | -0.102 | 0.181 | -0.607 | -0.429 | 0.214 | -0.275 |
| CCN1C(=O)[C@H]2[C@H]3[C@H](O)[C@H](O)CC(=NO[C@H](C)c4cn([C@H](CO)Cc5ccccc5)nn4)[C@@H]3CC[C@H]2C1=O | 0.485 | -1.02 | 0.741 | 0.782 | -0.0865 | -0.0573 | -0.358 | 0.202 | 0.476 | 1.29 | 0.818 | 0.444 (inactive) | 0.0539 | -0.135 | 0.412 | 0.785 | 1.39 | 1.1 | -0.0064 | 1.05 |
| COC(=O)[C@H](C)NC(=O)CCC1CC(OC(=O)NCc2ccc3c(c2)OCO3)CC2(CCCC(COC(=O)NCc3ccccc3)O2)O1 (stereo not given in full) | 1.25 | 0.188 | 0.508 | 0.202 | -0.558 | -0.001 | -0.0709 | -0.258 | 0.179 | 0.159 | -0.372 | 0.264 (inactive) | -0.0072 | -0.156 | 0.192 | 0.849 | -0.0296 | 1.26 | 0.133 | 0.829 |
| C[C@@H](c1ccccc1)N1C(=O)[C@H]2[C@H]3[C@H](O)[C@H](O)CC(=NOC[C@@H](O)COCc4ccco4)[C@H]3CC[C@H]2C1=O | -0.788 | -0.978 | 0.858 | -0.858 | -1.65 | -0.196 | 0.0952 | -0.285 | -0.175 | -0.0662 | -0.0559 | -0.0004 (inactive) | 0.106 | -0.189 | -0.578 | -0.795 | 0.565 | -0.382 | 1.51 | -0.832 |
| COC(=O)[C@H](Cc1ccccc1)NC(=O)[C@@H](C)CO | -0.0054 | -0.499 | 0.597 | -0.597 | -0.32 | -0.034 | 0.214 | 0.376 | 0.763 | 0.0296 | 0.317 | 0.047 (inactive) | 0.226 | -0.181 | 0.465 | 0.207 | 0.143 | 0.48 | 0.501 | -1.01 |
| COC(=O)[C@H](C)NC(=O)CC=C[C@@H](C)[C@@H]1C=C[C@H](O)[C@@H](CO)O1 | 0.075 | -0.0833 | 1.14 | -0.698 | -1.35 | -0.0799 | -0.0474 | -0.0926 | 0.326 | -0.392 | -0.453 | -0.0756 (inactive) | -0.0932 | -0.237 | -0.114 | -0.346 | -0.0681 | 0.457 | 1.33 | -0.174 |
| COc1ccc2c(c1)O[C@@H](c1cccc(C(F)(F)F)c1)[C@H](O)C2=O | 0.368 | 1.18 | 0.428 | 0.172 | -0.427 | -0.172 | -0.304 | -0.0496 | 0.342 | 0.375 | 0.442 | 0.115 (inactive) | -0.152 | -0.0761 | 0.0122 | -0.0749 | 0.0318 | 0.642 | 0.647 | 0.494 |
| CON=C[C@@H](OC)[C@H](C)C=CCC(=O)OC | -1.72 | -0.337 | 0.262 | -0.491 | -0.476 | -0.0573 | 0.0952 | -0.296 | 0.447 | -0.023 | -0.518 | 0.0575 (inactive) | -0.0014 | -0.201 | -0.312 | 0.157 | -0.195 | -0.258 | 0.231 | -0.105 |
| CC(C)=NO[C@H](C)c1cn([C@@H]2COC[C@H]2O)nn1 | 0.427 | 0.78 | 0.48 | -0.312 | -0.956 | -0.169 | -0.138 | -0.216 | 0.26 | 0.159 | 0.392 | -0.679 (inactive) | 0.0694 | -0.147 | 0.0793 | 0.0027 | 0.191 | 0.317 | 0.655 | 0.139 |
| CCOC(=O)[C@H](CC(C)C)NC(=O)CCC1CC(OC(=O)NCc2ccc3c(c2)OCO3)CC2(CCCC(COC(=O)NCCc3ccccc3OC)O2)O1 (stereo not given in full) | 1.31 | -0.621 | 0.613 | 0.618 | -0.375 | -0.298 | -0.0626 | -0.41 | 0.389 | 0.556 | 0.31 | 1.05 (inactive) | -0.0328 | -0.0633 | 0.127 | 0.754 | 0.0278 | 1.29 | 0.663 | 1.05 |
| Cc1ccc(S(=O)(=O)N[C@@H]2COC(=O)CC=C[C@@H](C)[C@H](NS(=O)(=O)c3ccc(C)cc3)COC(=O)[C@H](C)NC(=O)CC=C[C@H]2C)cc1 | -1.64 | 0.311 | 0.846 | -0.683 | -0.951 | -0.194 | -0.221 | 0.122 | -0.123 | -0.621 | -0.953 | -0.211 (inactive) | -0.0647 | -0.0808 | -0.548 | -1.18 | -0.108 | -1.17 | 0.835 | -1.46 |
| COC(=O)[C@H](C)NC(=O)CCC1CC(OC(=O)NCc2ccc3c(c2)OCO3)CC2(CCCC(COC(=O)NCCc3ccc(Cl)cc3)O2)O1 (stereo not given in full) | 0.536 | -0.562 | 1.13 | -0.209 | -0.97 | -0.0367 | 0.0893 | -0.111 | 0.288 | 0.202 | 0.293 | 0.0601 (inactive) | 0.0129 | -0.0974 | 0.0233 | 0.043 | -0.0478 | 0.422 | 1.26 | -0.455 |
